# Compounds without any hit were thinned out: in the full panel of roughly 83,000, 20% have a hit.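 Note: values are percent growth. 100 is the growth of untreated cells, values between 100 and 0 indicate rising inhibition; between -100 and 0 indicates cell death.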 Unmarked numbers belong to inactive results. Active and inactive are the calls of the source. How the source made its calls: active means growth percent below 10; inactive means the rest.
# Test system: HL-60(TB) leukemia
# Test: NCI-60 one-dose screen, 48 h (100 = growth as untreated, 0 = no growth, -100 = all killed)
# Details: 10 µM unless noted
row,SMILES,growth
1,Cc1cc(C)c(-c2c(O)c(Br)c(-c3c(C)cc(C)c(Br)c3C)c(O)c2Br)c(C)c1Br,27.3%
2,O=C(Nc1cccc(-n2ccc3c(NC(=O)c4ccccc4)nccc32)c1)c1cc(N2CCOCC2)cc(C(F)(F)F)c1,-13.1% (active)
3,COC(=O)[C@]12CCC(C)(C)C[C@H]1[C@H]1/C(=N/OCCc3nn[nH]n3)C[C@@H]3[C@@]4(C)CC[C@H](OC(C)=O)C(C)(C)[C@@H]4CC[C@@]3(C)[C@]1(C)CC2,10.4%
4,O=C(CC(=O)C(F)(F)C(F)(F)C(F)(F)F)c1cc2ccccc2o1,99.3%
5,Clc1cccc(CNc2c3ccccc3nc3ccccc23)c1,9.02% (active)
6,Cc1cccc(/C=C2\N=C(c3ccccc3)N(c3ccc(S(N)(=O)=O)cc3)C2=O)c1,92.7%
